Assay [1] in a line: qHTS assay to identify small molecule agonists of the vitamin D receptor (VDR) signaling pathway - cell viability counter screen (AID 743224; active = well fitted curve in the direction sought with a large enough effect in the repeat runs; an effect the other way counts as inactive or inconclusive; note: series mostly up to about 63 µM; nearly all actives have a fitted effect of over 50% in size). The gist of the method:
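CellTiter-Glo viability readout on VDR-bla cells, measured after 16 h of compound treatment at 37C in the same wells.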

Assay [2] in a line: qHTS assay to identify small molecule antagonists of the vitamin D receptor (VDR) signaling pathway - cell viability counter screen (AID 743225; active = well fitted curve in the direction sought with a large enough effect in the repeat runs; an effect the other way counts as inactive or inconclusive; note: nearly all actives have a fitted effect of over 50% in size). The essentials:
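Compounds were pinned onto VDR-bla HEK 293T cells together with 1-alpha,25-dihydroxyvitamin D3 at 3 nM final. After 16 h at 37C and 5% CO2 plus the reporter readout, cell viability was measured by CellTiter-Glo luminescence (30 min, room temperature).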

Assay [3] is described as follows: qHTS assay to identify small molecule agonists of the NFkB signaling pathway (AID 1159509; active = well fitted curve in the direction sought with a large enough effect in the signal ratio in the repeat runs, not every such curve was filed as active; the % refers to the signal ratio; note: series mostly up to about 61 µM). The gist of the method:
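Readout: FRET fluorescence, 405 nm excitation, 460/530 nm emission; beta-lactamase expression disrupts FRET. Cells: ME-180 stably carrying NF-kB-driven bla reporter. Compound exposure 5 hr, 37 C, 5% CO2.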

A short description of assay [4]: qHTS assay to identify small molecule agonists of the NFkB signaling pathway - cell viability counter screen (AID 1159515). Note: series mostly up to about 61 µM; nearly all actives have a fitted effect of over 55% in size. The gist of the method:
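Tox21 library compounds were tested for cytotoxicity against NFkB-bla ME-180 cells during a 5 hr exposure at 37 C. CellTiter-Glo luminescence served as the viability read-out.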
In general terms: In qHTS, concentration-response curves come from the screen itself.

A short description of assay [5]: qHTS assay to identify small molecule agonists of the endoplasmic reticulum stress response signaling pathway (AID 1159516; active = well fitted activation curve with a large enough effect in the signal ratio in the repeat runs, not every such curve was filed as active; the % refers to the signal ratio). The essentials:
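Fluorescence at 460 and 530 nm (405 nm excitation) reports beta-lactamase from an ER stress response element in HeLa cells treated 5 hr at 37 C.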

Assay [6] in a line: qHTS assay to identify small molecule agonists of the endoplasmic reticulum stress response signaling pathway - cell viability counter screen (AID 1159517). Note: series mostly up to about 61 µM; nearly all actives have a fitted effect of over 50% in size. The essentials: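 Cytotoxicity of test compounds toward ESRE-bla HeLa cells was assessed after 5 hr exposure. The luminescent CellTiter-Glo signal was measured 30 min after reagent addition.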
The nature of assay [7]: qHTS assay to identify small molecule antagonists of the retinoid-related orphan receptor gamma (ROR-gamma) signaling pathway - cell viability counter screen (AID 1159520; active = well fitted curve in the direction sought with a large enough effect in the repeat runs; an effect the other way counts as inactive or inconclusive; note: nearly all actives have a fitted effect of over 50% in size). The gist of the method: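 Tet-on ROR gamma CHO cells (1,000/well) were plated 4 hr, given compounds in DMSO for 2 hr at 37 C, then induced with 1 uM final doxycycline for 16 hr. Viability was read as ATP by CellTiter-Glo luminescence after 30 min.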

For assay [8], the target named is Nuclear receptor ROR-gamma (Homo sapiens) (UniProt P51449). The experiment in a line: qHTS assay to identify small molecule antagonists of the retinoid-related orphan receptor gamma (ROR-gamma) signaling pathway (AID 1159521; active = well fitted curve in the direction sought with a large enough effect in the repeat runs; an effect the other way counts as inactive or inconclusive; note: nearly all actives have a fitted effect of over 50% in size; note: potency is the fitted concentration of half-maximal effect). The gist of the method:
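Test compounds were applied to Tet-on RORγ CHO cells 2 h ahead of doxycycline hyclate (1 uM final). Luciferase reporter activity was quantified by luminescence after 16 h at 37 C and 5% CO2.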

Assay [9] in a line: qHTS assay to identify small molecule agonists of the AP-1 signaling pathway - cell viability counter screen (AID 1159525). Note: nearly all actives have a fitted effect of over 55% in size. The essentials: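 Each titration point was normalised to DMSO and tetra n-octyl ammonium bromide controls. The read was Cell Titer Glo luminescence after 30 min at RT, following 5 h compound exposure of ME-180 AP-1-bla cells at 37 °C.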
Assay [10] in a line: qHTS assay to identify small molecule agonists of the AP-1 signaling pathway (AID 1159526). Note: potency is the fitted concentration of half-maximal effect.

Experimental findings from PubChem BioAssay (Tox21) are described below.

Records with an inconclusive call do not appear. Values without a mark were called inactive. The source made the active and inactive calls. Unless noted, calls come from the whole dose curve.

Regarding `CC(C)COC(=O)C(C)C`, the compound was called inactive in assay [1], in assay [2], in assay [3], in assay [4], in assay [5] and in assay [6]. In assay [9], the compound was called inactive. The Potency entry in assay [7], in [8] and in assay [10] was “inactive” throughout.

On to `CC(C)(O)Cc1ccccc1`, for which the result in assay [1], in assay [3], in [4], in [5], in assay [6] and in [9] was inactive. For the same compound, the Potency result in assay [8] and in [10] was “inactive” each time.

Turning to `NC(=O)Nc1nc2ccccc2[nH]1`, the compound was classed as inactive in assay [1], in [3], in assay [4], in assay [5], in [6] and in [9]. Also, the Potency result in assay [8] and in assay [10] was “inactive” in each case.

Take `CCN1CCCC(OC(=O)C(c2ccccc2)c2ccccc2)C1` (centres undefined): the compound was called inactive in [1], in assay [2], in [3], in [4], in assay [5] and in [6]. The outcome in assay [9] was inactive. The Potency entry in [7], in assay [8] and in assay [10] was “inactive” in each case.

For `CCOC(=O)Nc1ccc2c(c1)N(C(=O)CCN1CCOCC1)c1ccccc1S2`, the compound was classed as inactive in assay [1], in assay [2], in [3], in assay [4], in assay [5] and in [6]. Also, the compound was classed as inactive in [9]. For the same compound, the Potency entry in [7], in [8] and in assay [10] was “inactive” each time.

In the case of `COC(=O)CCCC(=O)O`, the call in assay [1], in assay [2], in assay [3], in assay [4], in [5] and in assay [6] was inactive. Moreover, the outcome in assay [9] was inactive. The Potency entry in assay [7], in assay [8] and in assay [10] was “inactive” throughout.

As for `OC1OC[C@@H](O)[C@H](O)[C@H]1O` (some centres undefined), the compound was called inactive in assay [1], in [2], in assay [3], in assay [4], in assay [5] and in assay [6]. Besides, the compound was classed as inactive in assay [9]. For the same compound, the Potency result in assay [7], in assay [8] and in [10] was “inactive” in each case.

As to `COc1ccc(NC(C)=O)cc1`, the outcome in [1], in [2], in assay [3], in [4], in [5] and in assay [6] was inactive. Further, the result in assay [9] was inactive. Besides, the Potency entry in assay [7], in assay [8] and in assay [10] was “inactive” in each case.

As for `CO[Si](OC)(OC)OC`, the outcome in assay [1], in assay [3], in assay [4], in assay [5], in assay [6] and in assay [9] was inactive. Further, the Potency result in assay [8] and in [10] was “inactive” throughout.

Take `COc1cc(C(=O)N2CCOCC2)cc(OC)c1OC`: the compound was called inactive in assay [1], in assay [2], in [3], in [4], in assay [5] and in [6]. In addition, the call in assay [9] was inactive. Besides, the Potency result in assay [7], in assay [8] and in assay [10] was “inactive” each time.

In the case of `Cc1cc(C)c(NC(=O)CN(CC(=O)O)CC(=O)O)c(C)c1Br`, the outcome in assay [1], in [2], in assay [3], in assay [4], in assay [5] and in assay [6] was inactive. In assay [9], the compound was classed as inactive. Besides, the Potency entry in [7], in assay [8] and in [10] was “inactive” in each case.

For the compound `CNc1ncnc2nc[nH]c12`, the result in assay [1], in [2], in assay [3], in [4], in [5] and in assay [6] was inactive. Further, the compound was classed as inactive in assay [9]. The Potency entry in assay [7], in assay [8] and in assay [10] was “inactive” throughout.

Turning to `O=C(O)C1CCC1`, the result in assay [1], in assay [2], in assay [3], in [4], in assay [5] and in assay [6] was inactive. The result in [9] was inactive. Moreover, the Potency entry in assay [7], in assay [8] and in assay [10] was “inactive” in each case.

For `C/C=C1\C(=O)C[C@H]2[C@@H]3CCC4=CC(=O)CC[C@]4(C)[C@H]3CC[C@]12C`, the compound was classed as inactive in assay [1], in assay [2], in assay [3], in assay [4], in assay [5] and in assay [6]. Also, the call in [9] was inactive. Moreover, the Potency entry in [7], in assay [8] and in assay [10] was “inactive” throughout.

For `CC(=O)O[C@H](CC(=O)[O-])C[N+](C)(C)C`, the compound was classed as inactive in assay [1], in assay [2], in assay [3], in [4], in assay [5] and in assay [6]. Further, in assay [9], the compound was classed as inactive. Besides, the Potency entry in assay [7], in [8] and in [10] was “inactive” each time.

For `CC(C)(O)c1ccccc1`, the outcome in [1], in assay [2], in [3], in [4], in [5] and in assay [6] was inactive. The outcome in [9] was inactive. The Potency entry in assay [7], in assay [8] and in assay [10] was “inactive” throughout.

Turning to `CSc1nc(NC2CC2)nc(NC(C)(C)C)n1`, the result in assay [1], in [2], in assay [3], in assay [4], in assay [5] and in assay [6] was inactive. For the same compound, in assay [9], the outcome was inactive. For the same compound, the Potency entry in [7], in [8] and in assay [10] was “inactive” each time.

Consider `CC(=O)CCc1ccc(O)cc1`, for which the call in [1], in assay [2], in [3], in assay [4], in [5] and in [6] was inactive. Further, the compound was called inactive in assay [9]. Further, the Potency result in assay [7], in [8] and in assay [10] was “inactive” each time.

For `CCCCc1ccc2cccc(S(=O)(=O)O)c2c1`, the compound was called inactive in assay [2], in assay [3], in [4], in assay [5], in assay [6] and in [9]. The Potency entry in assay [7], in assay [8] and in assay [10] was “inactive” throughout.

Turning to `C=CCOCC(O)CS(=O)(=O)O` (centres undefined), the outcome in assay [1], in assay [2], in assay [3], in assay [4], in assay [5] and in assay [6] was inactive. The call in assay [9] was inactive. Further, the Potency result in assay [8] and in assay [10] was “inactive” each time.

Take `O=C(O)c1ccccc1-c1ccc(C(F)(F)F)cc1`: the compound was called inactive in [1], in [2], in [3], in assay [4], in assay [5] and in [6]. Moreover, in assay [9], the compound was called inactive. For the same compound, the Potency result in assay [8] and in assay [10] was “inactive” throughout.

On to `CCCCCOC(=O)Nc1nc(=O)n([C@@H]2O[C@H](C)[C@@H](O)[C@H]2O)cc1F`, for which the result in [1], in assay [2], in assay [3], in assay [4], in assay [5] and in [6] was inactive. The outcome in assay [9] was inactive. For the same compound, the Potency in assay [8] was 11.9 µM (active). Further, in [10], the Potency entry was “inactive”.

With `c1cc(CN2CCCCC2)cc(OCCCNc2nc3ccccc3s2)c1`, the result in [1], in assay [3], in assay [4], in [5], in assay [6] and in [9] was inactive. The Potency in assay [8] was 26.6 µM (active); in [10], 26.8 µM (active).

Consider `CCN(CC)S(=O)(=O)c1ccc(C(=O)O)cc1`, for which the outcome in assay [1], in assay [2], in assay [3], in assay [4], in assay [5] and in [6] was inactive. In addition, in assay [9], the compound was classed as inactive. For the same compound, the Potency entry in assay [8] and in [10] was “inactive” each time.

On to `CCCCCCCCN(C)CCCCCCCC`, for which the call in assay [1], in assay [2], in assay [3], in [4], in assay [5] and in assay [6] was inactive. Further, the compound was classed as inactive in assay [9]. The Potency result in [8] and in assay [10] was “inactive” each time.

As to `C=CC(=O)OCCCCCC`, the result in [1], in assay [2], in assay [4], in [5], in assay [6] and in assay [9] was inactive. Also, the Potency entry in [7] and in assay [10] was “inactive” throughout.
